Experimental data: PubChem BioAssay AID1159580 (chemical genetic matrix, 2015)
Among all 5,500 compounds or so, about 2,000 (36%) were called active. Roughly 18% stayed inconclusive and do not appear here. No stated cut-off is given here; in the data, active means normalized growth mostly below about 0.91 (no sharp cut-off); inconclusive means no clear call, values can overlap the other calls; inactive means mostly above about 0.92. This is one part of the list.

Assay: chemical genetic growth profiling, strain panel (AID 1159580);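 further: tested at 20 µM; growth read once vehicle control cultures reached saturation at 30 °C; 1 = growth at the plate median or of vehicle wells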
Conditions: S. cerevisiae deletion strains, growth OD

Measured: normalized growth

CC(C)(C)NCC(O)c1cc(Cl)c(N)c(Cl)c1 (centres undefined)
inactive: locus YAL013W, strain DEP1, stronger effect = lower value 1.01 | locus YAL021C, strain ccr4, stronger effect = lower value 0.985 | locus YAL026C, strain drs2, stronger effect = lower value 1 | locus YAL030W, strain snc1, stronger effect = lower value 1 | locus YBL061C, strain skt5, stronger effect = lower value 1 | locus YBR009C, strain hhf1, stronger effect = lower value 1 | locus YBR021W, strain FUR4, stronger effect = lower value 1 | locus YBR023C, strain chs3, stronger effect = lower value 1 | locus YBR171W, strain sec66, stronger effect = lower value 1 | locus YBR229C, strain ROT2, stronger effect = lower value 1.01 | locus YBR231C, strain swc5, stronger effect = lower value 0.992 | locus YBR279W, strain paf1, stronger effect = lower value 1.01 | locus YCL011C, strain gbp2, stronger effect = lower value 1.01 | locus YCL016C, strain dcc1, stronger effect = lower value 0.998 | locus YCL029C, strain bik1, stronger effect = lower value 0.993 | locus YCL061C, strain MRC1, stronger effect = lower value 1.01 | locus YCL069W, strain vba3, stronger effect = lower value 0.992 | locus YCR088W, strain abp1, stronger effect = lower value 0.998 | locus YDL005C, strain med2, stronger effect = lower value 0.996 | locus YDL035C, strain GPR1, stronger effect = lower value 1.01 | locus YDL040C, strain nat1, stronger effect = lower value 0.988 | locus YDL074C, strain BRE1, stronger effect = lower value 1 | locus YDL101C, strain DUN1, stronger effect = lower value 1.01 | locus YDL134C, strain PPH21, stronger effect = lower value 1.02 | locus YDL185W, strain tfp1, stronger effect = lower value 1 | locus YDL192W, strain arf1, stronger effect = lower value 1 | locus YDR001C, strain nth1, stronger effect = lower value 0.995 | locus YDR069C, strain doa4, stronger effect = lower value 0.989 | locus YDR101C, strain arx1, stronger effect = lower value 0.983 | locus YDR137W, strain rgp1, stronger effect = lower value 1 | locus YDR150W, strain NUM1, stronger effect = lower value 1.02 | locus YDR159W, strain sac3, stronger effect = lower value 0.978 | locus YDR162C, strain NBP2, stronger effect = lower value 1 | locus YDR195W, strain ref2 0.961 | locus YDR297W, strain sur2, stronger effect = lower value 1 | locus YDR318W, strain mcm21, stronger effect = lower value 0.994 | locus YDR334W, strain swr1, stronger effect = lower value 1 | locus YDR335W, strain msn5, stronger effect = lower value 0.994 | locus YDR388W, stronger effect = lower value 0.992 | locus YDR392W, strain spt3, stronger effect = lower value 0.876 | locus YDR502C, strain sam2, stronger effect = lower value 1.01 | locus YEL003W, strain gim4, stronger effect = lower value 1 | locus YEL037C, strain rad23, stronger effect = lower value 0.998 | locus YEL061C, strain CIN8 (second series), stronger effect = lower value 1 | locus YEL061C, strain CIN8, stronger effect = lower value 1.01 | locus YER015W, strain faa2, stronger effect = lower value 0.999 | locus YER016W, strain bim1, stronger effect = lower value 1 | locus YER110C, stronger effect = lower value 0.998 | locus YER111C, strain swi4, stronger effect = lower value 1.01 | locus YER155C, strain BEM2 (second series), stronger effect = lower value 1.01 | locus YER155C, strain BEM2, stronger effect = lower value 1.02 | locus YER167W, strain BCK2, stronger effect = lower value 1.01 | locus YFR010W, strain ubp6, stronger effect = lower value 0.994 | locus YGL078C, strain dbp3, stronger effect = lower value 1.01 | locus YGL086W, strain mad1, stronger effect = lower value 0.997 | locus YGL167C, strain pmr1, stronger effect = lower value 1 | locus YGL173C, strain kem1, stronger effect = lower value 0.996 | locus YGL227W, strain vid30, stronger effect = lower value 1 | locus YGL240W, strain doc1, stronger effect = lower value 0.98 | locus YGL248W, strain PDE1, stronger effect = lower value 1 | locus YGL253W, strain hxk2, stronger effect = lower value 0.984 | locus YGR078C, strain PAC10, stronger effect = lower value 1.01 | locus YGR135W, strain pre9, stronger effect = lower value 1.01 | locus YGR229C, strain SMI1, stronger effect = lower value 1.01 | locus YGR252W, strain gcn5, stronger effect = lower value 1.04 | locus YHR013C, strain ard1, stronger effect = lower value 0.983 | locus YHR027C, strain rpn1, stronger effect = lower value 0.994 | locus YHR030C, strain SLT2, stronger effect = lower value 1.01 | locus YHR079C, strain IRE1 (second series), stronger effect = lower value 1 | locus YHR094C, strain hxt1, stronger effect = lower value 1 | locus YHR129C, strain ARP1, stronger effect = lower value 1.02 | locus YHR142W, strain chs7, stronger effect = lower value 0.997 | locus YHR200W, strain rpn10, stronger effect = lower value 1 | locus YIL066C, strain RNR3, stronger effect = lower value 1.01 | locus YIL073C, strain SPO22, stronger effect = lower value 1 | locus YIL125W, strain kgd1, stronger effect = lower value 1 | locus YIR030C, strain dcg1, stronger effect = lower value 0.995 | locus YJL092W, strain hpr5, stronger effect = lower value 0.997 | locus YJL095W, strain BCK1 (second series), stronger effect = lower value 1 | locus YJL095W, strain BCK1, stronger effect = lower value 1.01 | locus YJL115W, strain asf1, stronger effect = lower value 1 | locus YJL129C, strain trk1, stronger effect = lower value 0.996 | locus YJL134W, strain LCB3, stronger effect = lower value 1.01 | locus YJL154C, strain vps35, stronger effect = lower value 1 | locus YJL164C, strain tpk1, stronger effect = lower value 1 | locus YJL166W, strain qcr8, stronger effect = lower value 0.991 | locus YJL168C, strain set2, stronger effect = lower value 0.992 | locus YJL187C, strain SWE1 (second series), stronger effect = lower value 1.01 | locus YJL187C, strain SWE1, stronger effect = lower value 1
